Consider four molecules from PubChem BioAssay (EPA / NIEHS).

The term AC50 denotes the concentration at which the activity in the assay is half-maximal.

Assay [1] concerns the target Hepatocyte nuclear factor 4-alpha (Homo sapiens) (UniProt P41235). Kind of assay: ATG_HNF4a_TRANS: Attagene TRANS-FACTORIAL HepG2 Assay for human Hepatocyte Nuclear Factor 4 alpha (HNF4a) (AID 2282982; active = hit-call score of the fitted dose curve at least 0.9, where 1 is the maximum). The following applies: HepG2 HNF4a transactivation reporter, mRNA readout. In a few lines:
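Multiplexed reporter assay: transfected HepG2, 24 h exposure, total RNA → oligo(dT) RT → PCR → 6-FAM extension → HpaI digest → CE fluorescence. DMSO = negative control.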

Assay [2] can be described thus: ATG_M_06_TRANS: Attagene TRANS-FACTORIAL HepG2 Assay for M06 Transcription Factor (Internal Marker) (AID 2282983; active = hit-call score of the fitted dose curve at least 0.9, where 1 is the maximum). The following applies: HepG2 Attagene TRANS M06 internal marker reporter. The procedure, abridged: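 Multi-reporter-transfected HepG2, 24 h treatment; reporter transcripts quantified via RT-PCR, primer-extension labelling and CE. DMSO-normalized gain-of-signal fit.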

The nature of assay [3]: ATG_M_32_TRANS: Attagene TRANS-FACTORIAL HepG2 Assay for M32 Transcription Factor (Internal Marker) (AID 2282984; active = hit-call score of the fitted dose curve at least 0.9, where 1 is the maximum;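 note: transcript level of a background control reporter unit measured by RT-PCR and capillary electrophoresis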). The settings on record: HepG2 Attagene TRANS M32 internal marker reporter. The procedure, abridged: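 Cell-based TRANS-format assay in HepG2: exogenous chimeric GAL4 reporter units transiently expressed, compounds applied 24 h. Reporter mRNA detected by RT-PCR plus capillary electrophoresis; this readout is an internal background marker.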

Assay [4] has as its target Nuclear receptor subfamily 4 group A member 2 (Homo sapiens) (UniProt P43354). Kind of assay: ATG_NURR1_TRANS: Attagene TRANS-FACTORIAL HepG2 Assay for human Nuclear Receptor Related Protein 1 (NURR1) (AID 2282985; active = hit-call score of the fitted dose curve at least 0.9, where 1 is the maximum). The following applies: HepG2 Attagene TRANS reporter, mRNA readout. In a few lines:
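Measures transcriptional activation by an exogenous NR-Gal4 chimera in transfected HepG2 liver cells. After 24 h, reporter RNA is reverse-transcribed, amplified and resolved by capillary electrophoresis; DMSO defines baseline.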

The target of assay [5] is Transcriptional activator Myb (Homo sapiens) (UniProt P10242). Briefly: ATG_Myb_CIS: Attagene CIS-FACTORIAL HepG2 Assay for human Myeloblastosis (Myb) Proto-Oncogene Transcription Factor (AID 2282986). The settings on record: HepG2 Attagene CIS-FACTORIAL Myb reporter transcription; actives raise or lower the signal. In a few lines:
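After 24 h of compound dosing, total RNA from transfected HepG2 cells is reverse-transcribed and the reporter sequences amplified, labeled and separated by capillary electrophoresis. Values come from bidirectional fitting against DMSO.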

The target in assay [6] is Nuclear respiratory factor 1 (Homo sapiens) (UniProt Q16656). Kind of assay: ATG_NRF1_CIS: Attagene CIS-FACTORIAL HepG2 Assay for human Nuclear Respiratory Factor 1 (NRF1) Orphan Gene (AID 2282987). The settings on record: HepG2 NRF1 cis-element reporter, Attagene multiplex; actives raise or lower the signal. In a few lines:
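Measured: fluorescent reporter-specific RT-PCR products from transfected HepG2 cells, separated by capillary electrophoresis. Exposure lasted 24 h. Analysis used bidirectional curve fitting with DMSO as negative control.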

Assay [7] can be described thus: ATG_NFI_CIS: Attagene CIS-FACTORIAL HepG2 Assay for human Nuclear Factor I (NFI) (AID 2282989). The following applies: HepG2 cis-regulatory reporter, NFI response element transcription; actives raise or lower the signal. The procedure, abridged: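 Reporter transcripts were measured by RT-PCR with fluorescent primer extension and capillary electrophoresis 24 h post-treatment. HepG2 cells carried transiently transfected cis-regulated reporter constructs reporting endogenous factor activity; gain or loss fitted against DMSO baseline.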

Assay [8] addresses Myc proto-oncogene protein (Homo sapiens) (UniProt P01106). Briefly: ATG_Myc_CIS: Attagene CIS-FACTORIAL HepG2 Assay for human Myelocytomatosis (Myc) Proto-Oncogene Transcription Factor (AID 2282990). The following applies: HepG2, Attagene cis-reporter transcription factor activity; actives raise or lower the signal. The procedure, abridged:
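Cells of the HepG2 human liver line bear multiple cis-driven reporter transcription units. Reporter mRNA after 24 h exposure is reverse-transcribed, amplified, labelled and resolved by capillary electrophoresis, with gain- or loss-of-signal fitting relative to DMSO.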

A short description of assay [9]: ATG_NF_kB_CIS: Attagene CIS-FACTORIAL HepG2 Assay for human Nuclear Factor Kappa B (NF-kB) (AID 2282991). The settings on record: HepG2 Attagene cis-factorial NF-kB reporter mRNA; actives raise or lower the signal. The procedure, abridged: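 Fluorescence of labelled RT-PCR products separated by capillary electrophoresis gives reporter mRNA levels from transfected HepG2 cells exposed 24 h; values are fitted in both directions relative to DMSO.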

A short description of assay [10]: ATG_NRF2_ARE_CIS: Attagene CIS-FACTORIAL HepG2 Assay for human Nuclear Factor Erythroid 2 Related Factor 2 (NFR2) response to Antioxidant Response Elements (ARE) (AID 2282992). The following applies: HepG2 Attagene ARE/NRF2 reporter, transcription factor activity; actives raise or lower the signal. In a few lines:
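Using transiently transfected HepG2 cells exposed for 24 h, reporter mRNA levels were determined by RT-PCR with fluorescent primer extension and capillary electrophoresis, analysed for gain or loss of signal against DMSO.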

A short description of assay [11]: ATG_Oct_MLP_CIS: Attagene CIS-FACTORIAL HepG2 Assay for human Octamer-Binding Transcription Factor (Oct) (AID 2282993). The settings on record: HepG2 Attagene cis-factorial Oct reporter, mRNA; actives raise or lower the signal. The procedure, abridged:
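Readout is reporter transcript level from RT-PCR with fluorescent primer extension and capillary electrophoresis, fitted in both directions against DMSO. Transfected HepG2 reporter units report endogenous factor activity after 24 h dosing.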

Assay [12] has as its target Cellular tumor antigen p53 (Homo sapiens) (UniProt P04637). Kind of assay: ATG_p53_CIS: Attagene CIS-FACTORIAL HepG2 Assay for human p53 Transcription Factor (AID 2282994). The following applies: HepG2 p53 cis-element reporter, Attagene mRNA; actives raise or lower the signal. In a few lines: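 In HepG2 cells, reporter transcription units under cis-regulatory promoters were transiently introduced. Following 24 h treatment, RNA was processed to labelled, digested cDNA fragments read by capillary electrophoresis; fitting was bidirectional versus DMSO.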

Assay [13] in a line: BSK_3C_TissueFactor: BioMAP Diversity Plus: 3C Assay for Tissue Factor Biomarker Activity (AID 2282997). The settings on record: BioMAP 3C HUVEC, tissue factor biomarker readout; actives raise or lower the signal. The procedure, abridged:
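In this endothelial system, HUVEC are treated for 24 h and Tissue Factor is assessed by ELISA, normalised to DMSO.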

Assay [14] is described as follows: BSK_3C_uPAR: BioMAP Diversity Plus: 3C Assay for Urokinase-type plasminogen activator receptor (uPAR) Biomarker Activity (AID 2282998). The following applies: BioMAP 3C HUVEC, uPAR biomarker ELISA; actives raise or lower the signal. In a few lines: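 Cell-surface uPAR on HUVEC (3C system) read by ELISA at 24 h post-treatment, with DMSO as baseline and fitting in both directions. Parallel cultures stained with SRB to flag overt cytotoxicity.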
For orientation: An ELISA detects its analyte on a solid surface through an enzyme-linked reagent.

Assay [15] can be described thus: BSK_3C_VCAM1: BioMAP Diversity Plus: 3C Assay for Vascular cell adhesion molecule 1 (VCAM1) Biomarker Activity (AID 2282999). The following applies: BioMAP 3C HUVEC, VCAM1 ELISA, cytokine-stimulated; actives raise or lower the signal. The procedure, abridged:
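Activity fitted in both directions relative to DMSO, with ELISA measurement of the surface marker on primary HUVEC (3C) at 24 h post-treatment; parallel SRB staining (0.1% SRB, TCA-fixed, 560 nm) flagged overt cytotoxicity.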

Assay [16] in a line: BSK_4H_Eotaxin3: BioMAP Diversity Plus: 4H Assay for Eotaxin 3 Biomarker Activity (AID 2283000).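 For outcome: CCL26 protein level quantified by ELISA in parallel with SRB cytotoxicity check.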 The settings on record: primary human endothelial cells (HUVEC); actives raise or lower the signal. In a few lines: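 ELISA quantitation of CCL26 (Eotaxin-3) protein from chemically dosed human vascular endothelial cells at 24 h; increases and decreases both scored relative to DMSO-treated baseline.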

In assay [17] the target is human Peroxisome Proliferator-activated Receptor alpha (PPARa), PPARA (gene 5465) (UniProt Q07869). Kind of assay: ATG_PPARa_TRANS: Attagene TRANS-FACTORIAL HepG2 Assay for human Peroxisome Proliferator-activated Receptor alpha (PPARa) (AID 2283001; active = hit-call score of the fitted dose curve at least 0.9, where 1 is the maximum;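 for AC50: potency for gain of reporter signal over DMSO so agonist or activator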). The procedure, abridged:
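Transfected HepG2 cells treated with test chemical for 24 h. RNA isolated, reverse-transcribed with oligo(dT), PCR-amplified, FAM-labelled and HpaI-digested. Fragments sized by capillary electrophoresis; gain-of-signal fit relative to DMSO.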

Assay [18] concerns the target human Peroxisome Proliferator-activated Receptor delta (PPARd), PPARD (gene 5467) (UniProt Q03181). Kind of assay: ATG_PPARd_TRANS: Attagene TRANS-FACTORIAL HepG2 Assay for human Peroxisome Proliferator-activated Receptor delta (PPARd) (AID 2283002; active = hit-call score of the fitted dose curve at least 0.9, where 1 is the maximum). The procedure, abridged:
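Cell-based TRANS reporter: HepG2, transient MRTU transfection, 24 h exposure. Readout = reporter mRNA (RT-PCR/CE, 6-FAM). Gain-of-signal fit vs DMSO control.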

For assay [19], the target named is Oxysterols receptor LXR-beta (Homo sapiens) (UniProt P55055). Briefly: ATG_LXRb_TRANS: Attagene TRANS-FACTORIAL HepG2 Assay for human Liver X Receptor beta (LXRb) (AID 2282981; active = hit-call score of the fitted dose curve at least 0.9, where 1 is the maximum). The settings on record: HepG2 Attagene TRANS GAL4-LXRb reporter, mRNA. The procedure, abridged:
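After 24 h of chemical treatment, transfected HepG2 cells yield total RNA; reporter cDNA is PCR-amplified, FAM-labelled, HpaI-cut and run on capillary electrophoresis. Signal reflects chimeric LXRb-Gal4 activity on GAL4-UAS reporters.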

Values joined by “and” are separate entries in the source; they are usually repeats but may differ in a detail not shown here. Identical values can stand only once. Records with an inconclusive call do not appear. A structure can be active in one record and inactive in another. Active and inactive are the calls of the source. Rule for the calls, unless noted: active = hit-call score of the fitted dose curve at least 0.9, where 1 is the maximum; inactive = score below 0.9.

Nuclear receptor subfamily 4 group A member 2 (Homo sapiens), sequence (P43354 whole entry, looked up, the tested form may be a part): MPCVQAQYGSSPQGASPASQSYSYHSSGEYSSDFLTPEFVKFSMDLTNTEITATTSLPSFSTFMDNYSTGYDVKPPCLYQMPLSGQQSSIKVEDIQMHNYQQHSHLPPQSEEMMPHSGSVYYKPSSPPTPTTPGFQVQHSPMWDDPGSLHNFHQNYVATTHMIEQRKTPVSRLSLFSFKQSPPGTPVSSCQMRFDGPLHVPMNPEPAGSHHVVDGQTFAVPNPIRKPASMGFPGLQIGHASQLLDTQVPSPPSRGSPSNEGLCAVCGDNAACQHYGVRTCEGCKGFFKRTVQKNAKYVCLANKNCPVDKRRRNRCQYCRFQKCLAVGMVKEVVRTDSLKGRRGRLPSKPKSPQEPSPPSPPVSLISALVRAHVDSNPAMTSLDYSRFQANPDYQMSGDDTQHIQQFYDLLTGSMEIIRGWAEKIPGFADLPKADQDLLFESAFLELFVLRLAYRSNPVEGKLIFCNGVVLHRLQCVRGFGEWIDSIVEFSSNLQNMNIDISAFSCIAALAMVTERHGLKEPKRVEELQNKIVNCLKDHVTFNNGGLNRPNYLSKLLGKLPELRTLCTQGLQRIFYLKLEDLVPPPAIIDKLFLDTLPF
Nuclear respiratory factor 1 (Homo sapiens), sequence (Q16656 whole entry, looked up): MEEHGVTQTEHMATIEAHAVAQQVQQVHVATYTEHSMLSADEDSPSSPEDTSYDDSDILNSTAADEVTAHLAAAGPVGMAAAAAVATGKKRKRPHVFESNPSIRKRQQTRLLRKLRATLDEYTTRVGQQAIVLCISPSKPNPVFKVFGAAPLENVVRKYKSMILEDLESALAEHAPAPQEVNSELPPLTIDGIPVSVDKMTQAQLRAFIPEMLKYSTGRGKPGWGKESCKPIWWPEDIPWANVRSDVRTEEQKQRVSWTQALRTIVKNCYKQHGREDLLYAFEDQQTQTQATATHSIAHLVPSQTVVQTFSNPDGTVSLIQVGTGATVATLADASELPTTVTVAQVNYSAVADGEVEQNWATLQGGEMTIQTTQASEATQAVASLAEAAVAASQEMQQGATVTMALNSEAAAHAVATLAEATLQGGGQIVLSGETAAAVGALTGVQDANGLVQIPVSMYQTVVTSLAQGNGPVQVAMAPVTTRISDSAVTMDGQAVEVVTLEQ
Myc proto-oncogene protein (Homo sapiens), sequence (P01106 whole entry, looked up): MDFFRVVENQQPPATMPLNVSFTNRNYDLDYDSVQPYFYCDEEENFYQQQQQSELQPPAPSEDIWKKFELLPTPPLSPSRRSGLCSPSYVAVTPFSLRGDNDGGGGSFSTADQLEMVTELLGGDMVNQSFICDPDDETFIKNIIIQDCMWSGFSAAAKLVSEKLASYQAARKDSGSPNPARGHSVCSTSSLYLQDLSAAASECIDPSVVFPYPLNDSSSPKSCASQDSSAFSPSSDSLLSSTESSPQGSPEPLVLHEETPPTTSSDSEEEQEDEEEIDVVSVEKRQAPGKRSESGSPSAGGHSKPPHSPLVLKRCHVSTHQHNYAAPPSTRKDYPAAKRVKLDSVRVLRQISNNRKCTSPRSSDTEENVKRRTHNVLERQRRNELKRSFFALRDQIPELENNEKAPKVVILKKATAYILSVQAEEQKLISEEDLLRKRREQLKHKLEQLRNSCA
human Peroxisome Proliferator-activated Receptor alpha (PPARa), PPARA (gene 5465), sequence (Q07869 whole entry, looked up, the tested form may be a part): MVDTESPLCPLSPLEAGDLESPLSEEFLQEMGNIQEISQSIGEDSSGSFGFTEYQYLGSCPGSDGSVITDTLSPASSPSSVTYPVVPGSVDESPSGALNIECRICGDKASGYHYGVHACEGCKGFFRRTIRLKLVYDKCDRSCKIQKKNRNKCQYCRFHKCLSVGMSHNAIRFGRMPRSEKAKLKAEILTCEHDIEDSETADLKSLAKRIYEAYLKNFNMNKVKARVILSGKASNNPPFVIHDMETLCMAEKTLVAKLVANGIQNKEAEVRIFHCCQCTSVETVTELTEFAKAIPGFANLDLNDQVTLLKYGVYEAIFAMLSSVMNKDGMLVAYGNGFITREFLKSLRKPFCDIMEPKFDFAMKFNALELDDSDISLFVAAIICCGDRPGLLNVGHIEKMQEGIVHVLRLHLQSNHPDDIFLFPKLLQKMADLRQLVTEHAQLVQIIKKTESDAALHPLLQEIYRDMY
human Peroxisome Proliferator-activated Receptor delta (PPARd), PPARD (gene 5467), sequence (Q03181 whole entry, looked up): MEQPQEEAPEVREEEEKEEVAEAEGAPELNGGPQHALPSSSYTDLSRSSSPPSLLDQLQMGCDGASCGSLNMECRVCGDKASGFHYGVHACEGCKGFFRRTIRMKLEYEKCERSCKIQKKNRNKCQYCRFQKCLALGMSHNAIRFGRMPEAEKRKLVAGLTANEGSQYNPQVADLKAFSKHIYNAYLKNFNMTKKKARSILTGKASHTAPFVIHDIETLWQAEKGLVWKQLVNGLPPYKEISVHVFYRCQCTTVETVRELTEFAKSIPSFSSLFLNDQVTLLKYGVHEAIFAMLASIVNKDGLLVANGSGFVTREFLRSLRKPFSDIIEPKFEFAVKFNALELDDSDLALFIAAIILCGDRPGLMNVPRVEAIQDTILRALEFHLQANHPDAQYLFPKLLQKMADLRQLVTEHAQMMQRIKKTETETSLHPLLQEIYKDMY
Cellular tumor antigen p53 (Homo sapiens), sequence (P04637 whole entry, looked up, the tested form may be a part): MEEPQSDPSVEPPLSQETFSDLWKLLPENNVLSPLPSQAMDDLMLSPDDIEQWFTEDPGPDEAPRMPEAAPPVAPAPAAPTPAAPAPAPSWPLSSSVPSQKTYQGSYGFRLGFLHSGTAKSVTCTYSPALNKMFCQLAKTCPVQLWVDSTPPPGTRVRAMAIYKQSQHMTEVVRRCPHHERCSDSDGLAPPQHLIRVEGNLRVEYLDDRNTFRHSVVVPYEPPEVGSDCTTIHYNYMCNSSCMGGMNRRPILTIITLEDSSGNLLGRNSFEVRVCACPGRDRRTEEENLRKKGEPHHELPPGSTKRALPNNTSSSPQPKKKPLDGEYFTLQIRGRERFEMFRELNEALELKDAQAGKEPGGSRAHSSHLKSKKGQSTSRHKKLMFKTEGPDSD
Hepatocyte nuclear factor 4-alpha (Homo sapiens), sequence (P41235 whole entry, looked up): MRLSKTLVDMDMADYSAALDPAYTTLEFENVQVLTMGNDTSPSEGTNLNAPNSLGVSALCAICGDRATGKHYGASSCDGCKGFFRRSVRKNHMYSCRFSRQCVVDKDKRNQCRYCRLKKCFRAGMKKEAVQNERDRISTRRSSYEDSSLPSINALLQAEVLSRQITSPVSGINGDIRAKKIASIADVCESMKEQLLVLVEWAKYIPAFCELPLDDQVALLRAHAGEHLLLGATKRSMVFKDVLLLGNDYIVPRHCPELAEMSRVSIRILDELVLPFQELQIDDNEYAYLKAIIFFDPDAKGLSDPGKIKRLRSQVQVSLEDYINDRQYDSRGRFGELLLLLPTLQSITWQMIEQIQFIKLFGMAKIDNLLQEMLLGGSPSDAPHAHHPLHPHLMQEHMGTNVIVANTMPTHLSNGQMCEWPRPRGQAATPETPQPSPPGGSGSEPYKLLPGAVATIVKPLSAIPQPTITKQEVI
Transcriptional activator Myb (Homo sapiens), sequence (P10242 whole entry, looked up): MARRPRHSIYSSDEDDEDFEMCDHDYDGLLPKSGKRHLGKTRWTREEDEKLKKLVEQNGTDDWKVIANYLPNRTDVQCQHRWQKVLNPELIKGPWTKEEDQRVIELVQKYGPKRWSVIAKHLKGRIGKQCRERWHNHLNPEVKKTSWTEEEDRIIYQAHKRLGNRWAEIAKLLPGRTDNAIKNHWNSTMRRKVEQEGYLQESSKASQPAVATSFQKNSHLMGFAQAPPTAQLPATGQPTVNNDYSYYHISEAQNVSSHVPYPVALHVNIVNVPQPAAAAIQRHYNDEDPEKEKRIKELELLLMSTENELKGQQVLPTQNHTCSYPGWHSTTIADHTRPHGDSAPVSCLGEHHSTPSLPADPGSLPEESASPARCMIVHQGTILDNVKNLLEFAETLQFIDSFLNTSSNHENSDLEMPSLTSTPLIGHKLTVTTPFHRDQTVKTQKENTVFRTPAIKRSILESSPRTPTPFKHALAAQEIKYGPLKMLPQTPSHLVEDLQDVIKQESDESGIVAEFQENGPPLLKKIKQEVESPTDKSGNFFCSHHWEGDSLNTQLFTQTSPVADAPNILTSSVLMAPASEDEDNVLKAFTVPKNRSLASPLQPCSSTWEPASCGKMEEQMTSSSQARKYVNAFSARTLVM
Oxysterols receptor LXR-beta (Homo sapiens), sequence (P55055 whole entry, looked up, the tested form may be a part): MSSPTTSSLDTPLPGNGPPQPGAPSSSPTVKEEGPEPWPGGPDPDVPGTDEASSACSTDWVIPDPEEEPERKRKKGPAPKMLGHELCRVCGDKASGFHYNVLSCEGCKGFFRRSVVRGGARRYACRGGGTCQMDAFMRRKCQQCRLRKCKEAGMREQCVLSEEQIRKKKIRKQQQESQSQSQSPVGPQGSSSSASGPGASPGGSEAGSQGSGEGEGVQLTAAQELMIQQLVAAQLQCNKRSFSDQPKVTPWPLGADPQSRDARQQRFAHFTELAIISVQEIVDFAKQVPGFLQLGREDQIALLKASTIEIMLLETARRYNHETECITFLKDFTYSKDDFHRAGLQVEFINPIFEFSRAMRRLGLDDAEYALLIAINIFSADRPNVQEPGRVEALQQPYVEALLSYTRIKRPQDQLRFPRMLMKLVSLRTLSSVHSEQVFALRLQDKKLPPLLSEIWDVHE

Take `C[C@]12CC[C@@H]3c4ccc(O)cc4CC[C@H]3[C@@H]1C[C@@H](O)[C@@H]2O`: the outcome in assay [1], in [2], in assay [3], in [4], in [5] and in assay [6] was inactive. Further, the call in [7], in assay [8], in [9], in assay [10], in assay [11] and in assay [12] was inactive. Also, the result in assay [13], in assay [14], in assay [15], in assay [16], in assay [17] and in [18] was inactive.

`O=C(O)C(F)(F)OC(F)(F)C(F)(F)OC(F)(F)C(F)(F)OC(F)(F)C(F)(F)C(F)(F)C(F)(F)F`: the AC50 in assay [1] is 84.7 µM (active); in assay [4] it was 13.4 µM (active) and 16.6 µM (active); in assay [7], 80.8 µM (active); in assay [8], 11.9 µM (active); in [9], 27.5 µM (active); in [10], 4.04 µM (active). Also, the AC50 was 34 µM (active) and 29.7 µM (active) in [11]; 27.4 µM (active) in assay [12]; 22.3 µM (active) and 27.7 µM (active) in [13]; 21.3 µM (active) and 23 µM (active) in assay [14]; 52.2 µM (active) and 50.4 µM (active) in assay [15]; 45.5 µM (active) and 51.6 µM (active) in [16]. In addition, in assay [17], the AC50 is 24 µM (active). For the same molecule, the molecule was called inactive in [1], in assay [2], in [3], in assay [5], in assay [6] and in assay [7]. Moreover, the outcome in assay [8], in [9], in assay [10], in [12], in [17] and in [18] was inactive.

Consider `CCCCc1oc2ccccc2c1C(=O)c1cc(I)c(OCCN(CC)CC)c(I)c1`, for which the outcome in assay [19], in assay [3], in [5], in [8], in assay [12] and in assay [18] was inactive. The AC50 in assay [13] is 10.2 µM (active); in assay [14], 6.63 µM (active); in assay [15], 22.6 µM (active); in assay [16] it was 19.6 µM (active).

With `COc1ccccc1NC(=O)c1cc2ccccc2cc1O`, the outcome in assay [1], in assay [2], in assay [3], in [4], in assay [6] and in assay [9] was inactive. Further, the result in assay [10] and in assay [17] was inactive. Besides, the AC50 in assay [5] is 121 µM (active); in assay [7] it was 30.4 µM (active); in [8], 100 µM (active); in assay [11], 26.7 µM (active); in assay [12] it was 17.4 µM (active).
